Compound activity (PubChem BioAssay)
hcDAF12 agonist – activates DAF-12 receptor from parasite H. contortus; HEK293 hcDAF-12 lit1-tk-luc reporter, luminescence; 0% DMSO, 100% Δ7-dafachronic acid; activation, % at 6.8 µM; actives 1.4% (n = 370,000);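 active = activation above the mean of all tested compounds plus 3 SD, cut at about 5.5% in these data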;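 note: 100% = response to 3 µM Δ7-dafachronic acid high control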
DAX1 inh-1 – inhibitors of human orphan nuclear receptor DAX1 (NR0B1); P51843; HEK293 Gal4-DAX1 luciferase reporter, luminescence; inhibition, % at 6.75 µM; actives 0.99% (n = 340,000); AID 504766;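 active = inhibition above the mean over all tested compounds plus 3 SD, cut at about 4.2% in these data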;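 note: 0% = DAX1-transfected cells with DMSO and 100% = empty-vector control cells with DMSO; inhibition shows as a rise in luminescence from relieved DAX1 repression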
Target sequence (P51843 207-470 limits assumed): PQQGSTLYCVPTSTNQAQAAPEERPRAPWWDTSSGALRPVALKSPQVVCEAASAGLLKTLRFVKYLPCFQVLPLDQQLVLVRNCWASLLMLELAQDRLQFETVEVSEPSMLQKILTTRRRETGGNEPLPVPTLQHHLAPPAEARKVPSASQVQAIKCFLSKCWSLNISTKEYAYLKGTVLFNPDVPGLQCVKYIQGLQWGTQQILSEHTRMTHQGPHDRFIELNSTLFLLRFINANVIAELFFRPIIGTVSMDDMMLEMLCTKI
DAX1 inh-2 – blocks DAX1 repression of SF-1 activated StAR promoter. HEK293T StAR-luciferase reporter, SF-1/DAX-1 repression relief. inhibition, % at 6.8 µM. actives 1.1% (n = 370,000). AID 652010;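 active = inhibition above the mean over all tested compounds plus 3 SD, cut at about 3.6% in these data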;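 note: 0% = DAX-1 cells with DMSO and 100% = cells lacking DAX-1 with DMSO; higher inhibition means more luminescence from relief of DAX-1 repression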
hgDAF-12 ag – hgDAF-12 agonism, primary luciferase screen; AID 687014; activation, % at 6.8 µM; HEK293 GAL4-hgDAF12 UAS-luciferase reporter, agonist luminescence; normalized to butyrate control; actives 1.8% (n = 370,000);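 active = activation above a cutoff set at the mean of all screened compounds plus 3 SD, cut at about 10% in these data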;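 note: 0% = DMSO wells and 100% = sodium butyrate wells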
ssDAF-12 act – activates DAF-12 receptor from parasite S. stercoralis; activation, % at 6.8 µM; HEK293 ssDAF-12/GRIP1 lit1-tk-luc reporter, luminescence; % of 3 µM dafachronic acid response; actives 1% (n = 370,000);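 active = activation above the mean over all tested compounds plus 3 SD, cut at about 0.9% in these data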;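 note: 0% = DMSO-only wells and 100% = 3 µM delta7-dafachronic acid wells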
Numbers without * were called inactive; · = not tested or not shown. Only some compounds are listed: those with a hit (about 4.1% of all), similar ones and a draw of the others.

SMILES | hcDAF12 agonist | DAX1 inh-1 | DAX1 inh-2 | hgDAF-12 ag | ssDAF-12 act
CC(C)c1cc(C(=O)NCc2ccco2)no1 | 0.0 | 0.5 | 1.8 | 6.0 | -0.7
COc1ccc2[nH]cc(C(C)c3ccccc3O)c2c1 (stereo unspecified) | 0.6 | · | -2.0 | 1.9 | -0.6
COc1cc2c(cc1OC)C(C(=O)O)C(c1ccc3c(c1)OCO3)N(C)C2=O (stereo unspecified) | -0.2 | · | -0.6 | -0.3 | -1.6
COc1cccc(/C=C2\CC3(OC(=O)c4ccc(Cl)cc4)CCCN2C3)c1 (stereo unspecified) | 3.2 | · | 0.0 | 3.5 | -0.5
Cc1cc(-c2cc(NC(=O)Cc3c[nH]c4ccccc34)ccc2Nc2cccnc2)ccc1F | 1.3 | · | -1.1 | -5.3 | -0.3
CC(/C=C/C=C/c1ccccc1)=N/NC(=O)C(O)c1ccccc1 (stereo unspecified) | -1.6 | 1.5 | 0.0 | 0.7 | -0.9
CCNC(=O)CC1C(=O)N(C)C(=S)N1NC(=O)c1ccc(Cl)cc1 (stereo unspecified) | -1.5 | 1.2 | 0.0 | -1.1 | -0.9
O=[N+]([O-])c1cccc(OCCN2CCC(Cc3ccccc3)CC2)c1 | 0.4 | 5.8* | 0.1 | -1.3 | -1.5
Nc1nc(-c2ccc(F)cc2)cs1 | 1.9 | 0.8 | 0.9 | 2.2 | -1.3
COc1ccc(-c2csc(N3CCOCC3)n2)cc1OC | 2.2 | 1.4 | 0.3 | 11.3* | -1.0
CC(=O)Nc1sc(C)c(C)c1C(=O)OCC(=O)Nc1ccccc1C(F)(F)F | 0.8 | 1.7 | 0.6 | 10.7* | -1.4
Cc1ccc(NCc2n[nH]c(=S)n2-c2cccc(Cl)c2)cc1 | -1.1 | 4.5* | -0.1 | -0.2 | -1.0
COc1ccc(-c2nnc(N(C)C(=O)C3CCCO3)s2)cc1 (stereo unspecified) | 2.5 | 1.0 | 0.7 | 13.1* | -0.2
COc1ccc(S(=O)(=O)NC(C)C(=O)NCc2ccncc2)cc1OC (stereo unspecified) | 0.2 | 5.8* | 0.0 | 0.7 | -1.2
Cn1c(C(=O)NCCCN2CCOCC2)cc2c(=O)n(C)c3ccccc3c21 | -0.8 | 2.5 | 1.4 | -2.0 | -1.1
O=C(CCC(=O)N1CCOc2ccccc21)NCCCN1CCCCC1 | -0.5 | -0.2 | 0.8 | 0.8 | -1.2
COc1ccc(Nc2cc(Nc3ccccc3)ncn2)cc1 | 6.0* | 1.0 | 1.0 | 6.0 | -0.3
CCCN1CCC2(CC1)NC(C(=O)O)Cc1c2[nH]c2ccccc12 (stereo unspecified) | · | 1.1 | · | · | ·
COc1cc(OC)cc(-c2nc(-c3cccs3)no2)c1 | 1.1 | 0.3 | 1.1 | 3.5 | -0.5
CNC(=O)c1cc2c(s1)CCCCCC2 | -0.3 | 0.8 | -0.2 | -1.5 | -1.0
O=C(COC(=O)C1CC1)Nc1ccc(N=Nc2ccccc2)cc1 | 3.9 | 2.1 | 2.7 | 13.0* | 0.8
COc1ccc(CN2CN(S(=O)(=O)c3cccs3)c3nc4ccccc4nc32)cc1 | 2.4 | 2.0 | 0.6 | 12.7* | -0.3
Cn1nc(-c2ccccc2)cc1NS(=O)(=O)c1ccc(C#N)cc1 | -0.4 | 4.3* | -0.3 | 0.3 | -1.2
O=[N+]([O-])c1cc2c(cc1CN1CCN(CCOCCO)CC1)OCO2 | -1.0 | 4.4* | -0.2 | -0.8 | -0.5
COc1ccc(-c2cc3nc4n(c(=O)c3s2)CCCCC4)cc1 | 5.1 | 7.8* | 2.9 | 9.6 | 0.1
SMILES | hcDAF12 agonist | DAX1 inh-1 | DAX1 inh-2 | hgDAF-12 ag | ssDAF-12 act
Cc1ccc(-c2cc(C(=O)NCc3ccccn3)c3ccccc3n2)cc1C | 0.5 | -2.3 | -0.1 | 5.4 | -0.6
N#Cc1ccc(/C=C\c2nccc3c2[nH]c2ccccc23)cc1 | 3.7 | -1.8 | -1.7 | 2.9 | 0.3
Cc1ccc(O)c(C(C)c2c[nH]c3ccccc23)c1 (stereo unspecified) | 3.8 | · | 0.2 | -0.9 | 0.0
CC/C(C)=N/Nc1nc(-c2cc3cccc(OC)c3oc2=O)cs1 | 5.3 | · | 1.6 | 12.4* | -1.2
O=[N+]([O-])c1ncccc1OCc1ccc(Br)cc1F | 0.8 | -0.2 | 0.3 | 10.6* | -0.5
CCOc1ccc(CNC(=O)c2cccc(NC(=O)C3=C(C)OCCS3)c2)cc1 | -3.7 | -2.1 | -0.3 | -0.8 | -1.3
